The panel holds about 83,000 compounds, 20% with a hit somewhere; the sample as a whole holds those more often.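 48-hour exposure, single concentration, 96-well plates; percent growth endpoint where 0 means no net growth. Active: below 10.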 Activity calls are given as the source filed them.
What was measured:
Assay in all cases: NCI-60 one-dose screen, 48 h (100 = growth as untreated, 0 = no growth, -100 = all killed)
Settings in all cases: 10 µM unless noted
NCI-H23 lung = test system: NCI-H23 lung
NCI-H226 lung = test system: NCI-H226 lung
NCI-H322M lung = test system: NCI-H322M lung
HOP-62 NSCLC = test system: HOP-62 NSCLC
NCI-H460 lung = test system: NCI-H460 lung
HOP-92 NSCLC = test system: HOP-92 NSCLC
NCI-H522 lung = test system: NCI-H522 lung
A549/ATCC NSCLC = test system: A549/ATCC NSCLC
786-0 renal = test system: 786-0 renal
COLO 205 colon = test system: COLO 205 colon
DU-145 prostate = test system: DU-145 prostate
K-562 leukemia = test system: K-562 leukemia
MALME-3M melanoma = test system: MALME-3M melanoma
MDA-MB-231 breast = test system: MDA-MB-231 breast
RXF 393 renal = test system: RXF 393 renal
SF-268 CNS = test system: SF-268 CNS
SF-295 CNS = test system: SF-295 CNS
SF-539 CNS = test system: SF-539 CNS
UACC-257 melanoma = test system: UACC-257 melanoma
M14 melanoma = test system: M14 melanoma

Measured: growth

CN1CCN(CCCOc2ccc3ncnc(Nc4ccc(Oc5cccc(F)c5)c(Cl)c4)c3c2)CC1
inactive: NCI-H23 lung 50.8% | NCI-H226 lung 88.4% | NCI-H322M lung 22.1% | HOP-62 NSCLC 48.7% | HOP-92 NSCLC 31.4% | NCI-H522 lung 22% | A549/ATCC NSCLC 21.1% | DU-145 prostate 15.2% | SF-268 CNS 40.5%
active: NCI-H460 lung -62.8% | 786-0 renal -3.9% | COLO 205 colon -37% | K-562 leukemia -30% | MALME-3M melanoma -72.4% | MDA-MB-231 breast -65.4% | RXF 393 renal -55.7% | SF-295 CNS -35% | SF-539 CNS -75.1% | UACC-257 melanoma -59.6% | M14 melanoma -75.7%

Fc1ccc(COc2ccc(Nc3ncnc4sc5c(c34)CCCC5)cc2)cc1
inactive: NCI-H23 lung 99.4% | NCI-H226 lung 102% | NCI-H322M lung 86.9% | HOP-62 NSCLC 97.2% | NCI-H460 lung 97.3% | HOP-92 NSCLC 88.9% | NCI-H522 lung 73% | A549/ATCC NSCLC 88.4% | 786-0 renal 94.6% | COLO 205 colon 103% | DU-145 prostate 96.8% | K-562 leukemia 103% | MALME-3M melanoma 109% | MDA-MB-231 breast 94.9% | RXF 393 renal 109% | SF-268 CNS 89.8% | SF-295 CNS 89.8% | SF-539 CNS 103% | UACC-257 melanoma 106% | M14 melanoma 104%

CCC(CC)(N(CC(=O)O)CC(=O)O)C(CC)(CC)N(CC(=O)O)CC(=O)O
inactive: NCI-H23 lung 106% | NCI-H226 lung 106% | NCI-H322M lung 122% | HOP-62 NSCLC 103% | NCI-H460 lung 108% | HOP-92 NSCLC 95.6% | NCI-H522 lung 100% | A549/ATCC NSCLC 91.3% | 786-0 renal 109% | COLO 205 colon 113% | DU-145 prostate 119% | K-562 leukemia 101% | MALME-3M melanoma 133% | MDA-MB-231 breast 110% | RXF 393 renal 120% | SF-268 CNS 114% | SF-295 CNS 108% | SF-539 CNS 109% | UACC-257 melanoma 100% | M14 melanoma 106%

Cn1c(=O)c2c(c3ccccc31)OC(N)=C(C#N)C21C(=O)c2ccccc2C1=O
inactive: NCI-H23 lung 87.5% | NCI-H226 lung 81% | NCI-H322M lung 91.5% | HOP-62 NSCLC 80.3% | NCI-H460 lung 85% | HOP-92 NSCLC 92.8% | NCI-H522 lung 95.9% | A549/ATCC NSCLC 95.7% | 786-0 renal 95.1% | COLO 205 colon 102% | DU-145 prostate 107% | K-562 leukemia 111% | MALME-3M melanoma 86.5% | MDA-MB-231 breast 81.6% | RXF 393 renal 91% | SF-268 CNS 93% | SF-295 CNS 102% | SF-539 CNS 91.9% | UACC-257 melanoma 108% | M14 melanoma 87.2%

CCOC(=O)c1cn2ncnc(Oc3ccc(NC(=O)NC4CC4)c(F)c3)c2c1C
inactive: NCI-H23 lung 90.4% | NCI-H226 lung 78.6% | NCI-H322M lung 105% | HOP-62 NSCLC 95.2% | NCI-H460 lung 99.1% | HOP-92 NSCLC 132% | NCI-H522 lung 90.2% | A549/ATCC NSCLC 102% | 786-0 renal 106% | COLO 205 colon 113% | DU-145 prostate 110% | K-562 leukemia 88.6% | MALME-3M melanoma 107% | MDA-MB-231 breast 99.3% | RXF 393 renal 97.2% | SF-268 CNS 95% | SF-295 CNS 98.5% | SF-539 CNS 85% | UACC-257 melanoma 107% | M14 melanoma 109%

CCN1C(=O)N(CC)C2C1NN=c1s/c(=C\c3cc4ccccc4[nH]3)c(=O)n12 (stereo not given)
active: NCI-H460 lung 0.818% | HOP-92 NSCLC -5.71% | NCI-H522 lung -12.2% | A549/ATCC NSCLC 0.183% | COLO 205 colon -32.5% | K-562 leukemia 9.13% | SF-539 CNS -21.9%
inactive: NCI-H23 lung 34.8% | NCI-H226 lung 38.6% | NCI-H322M lung 50.6% | HOP-62 NSCLC 16.5% | 786-0 renal 28.9% | DU-145 prostate 16.4% | MALME-3M melanoma 33.4% | MDA-MB-231 breast 14.7% | RXF 393 renal 47.3% | SF-268 CNS 25.6% | SF-295 CNS 18.6% | UACC-257 melanoma 45.5% | M14 melanoma 19.8%

CC1COCC(C)N1C1=C(Cl)C(=O)c2ccccc2C1=O (stereo not given)
active: K-562 leukemia 0.947%
inactive: NCI-H23 lung 63% | NCI-H226 lung 97.3% | NCI-H322M lung 94% | HOP-62 NSCLC 99.2% | NCI-H460 lung 104% | HOP-92 NSCLC 53.4% | NCI-H522 lung 36.3% | A549/ATCC NSCLC 97.1% | 786-0 renal 102% | COLO 205 colon 104% | DU-145 prostate 97.9% | MALME-3M melanoma 75.3% | MDA-MB-231 breast 67.4% | RXF 393 renal 61.3% | SF-268 CNS 90.8% | SF-295 CNS 102% | SF-539 CNS 104% | UACC-257 melanoma 37.1% | M14 melanoma 80.6%

CCN(CC)c1ccc(/C=C\c2cc(C)c3cc(C)ccc3n2)cc1
active: HOP-92 NSCLC -10.9% | 786-0 renal 2.99%
inactive: NCI-H23 lung 30.3% | NCI-H226 lung 59.5% | NCI-H322M lung 83% | HOP-62 NSCLC 45.6% | NCI-H460 lung 16.8% | NCI-H522 lung 28.6% | A549/ATCC NSCLC 31.9% | COLO 205 colon 50% | DU-145 prostate 61.5% | K-562 leukemia 13.1% | MALME-3M melanoma 32.9% | MDA-MB-231 breast 54.2% | RXF 393 renal 16.1% | SF-268 CNS 40.2% | SF-295 CNS 24.4% | SF-539 CNS 20.1% | UACC-257 melanoma 24.4% | M14 melanoma 15.9%

COc1cc2c(c(OC)c1OC)C(=O)N[C@@H]1[C@@H](O)[C@@H](O)[C@H](O)C[C@@H]21
inactive: NCI-H23 lung 106% | NCI-H226 lung 102% | NCI-H322M lung 104% | HOP-62 NSCLC 102% | NCI-H460 lung 110% | HOP-92 NSCLC 91.4% | NCI-H522 lung 97.7% | A549/ATCC NSCLC 98.4% | 786-0 renal 94.9% | COLO 205 colon 108% | DU-145 prostate 110% | K-562 leukemia 96.6% | MALME-3M melanoma 108% | MDA-MB-231 breast 106% | RXF 393 renal 102% | SF-268 CNS 103% | SF-295 CNS 98.3% | SF-539 CNS 100% | UACC-257 melanoma 100% | M14 melanoma 98.5%

COc1ccc(NC(=O)c2sc3nc4c(cc3c2N)CCCC4)cc1
inactive: NCI-H23 lung 28% | NCI-H226 lung 50.6% | NCI-H322M lung 53.1% | HOP-62 NSCLC 34.5% | NCI-H460 lung 18.7% | HOP-92 NSCLC 47.3% | A549/ATCC NSCLC 30% | 786-0 renal 38.6% | COLO 205 colon 14% | DU-145 prostate 11.5% | MALME-3M melanoma 54.8% | MDA-MB-231 breast 49.2% | SF-268 CNS 58.8% | UACC-257 melanoma 53% | M14 melanoma 18.3%
active: NCI-H522 lung -20.7% | K-562 leukemia 6.99% | RXF 393 renal -4.44% | SF-295 CNS 8.64% | SF-539 CNS 3.47%

COC(=O)c1c2c(c(C)[n+]([O-])c1C)C(=O)C=CC2=O
inactive: HOP-92 NSCLC 45.8% | A549/ATCC NSCLC 15.8% | K-562 leukemia 10.5% | SF-295 CNS 19%
active: NCI-H23 lung -68.3% | NCI-H226 lung -91.9% | NCI-H322M lung 2.39% | HOP-62 NSCLC -65.4% | NCI-H460 lung 2.35% | NCI-H522 lung -70.1% | 786-0 renal -29.9% | COLO 205 colon -78.5% | DU-145 prostate -78.6% | MALME-3M melanoma -87.8% | MDA-MB-231 breast 0.888% | RXF 393 renal -76.2% | SF-268 CNS -0.514% | SF-539 CNS -98.2% | UACC-257 melanoma -80.8% | M14 melanoma -82.8%

O=C(/C=C\c1ccco1)/C=C/c1ccco1
inactive: NCI-H23 lung 98.6% | NCI-H226 lung 98.6% | NCI-H322M lung 117% | HOP-62 NSCLC 98.1% | NCI-H460 lung 116% | HOP-92 NSCLC 107% | NCI-H522 lung 112% | A549/ATCC NSCLC 102% | 786-0 renal 110% | COLO 205 colon 106% | DU-145 prostate 106% | K-562 leukemia 111% | MALME-3M melanoma 112% | MDA-MB-231 breast 93.4% | RXF 393 renal 100% | SF-268 CNS 113% | SF-295 CNS 101% | SF-539 CNS 108% | UACC-257 melanoma 100% | M14 melanoma 105%

Cc1ccc(O)c(NC(=O)c2ccc(CNc3ccnc(C(F)(F)F)c3)cc2)c1
inactive: NCI-H23 lung 81.1% | NCI-H226 lung 74% | NCI-H322M lung 65.3% | HOP-62 NSCLC 56% | NCI-H460 lung 18.8% | HOP-92 NSCLC 92.1% | NCI-H522 lung 67.6% | A549/ATCC NSCLC 53% | 786-0 renal 48.8% | COLO 205 colon 152% | DU-145 prostate 107% | K-562 leukemia 24.2% | MALME-3M melanoma 59.9% | MDA-MB-231 breast 48.9% | RXF 393 renal 92% | SF-268 CNS 79.9% | SF-295 CNS 17.2% | SF-539 CNS 35.1% | UACC-257 melanoma 71.3% | M14 melanoma 49.2%

O=C(c1ccc(Cl)cc1Cl)N1c2ccccc2Sc2ccccc21
active: K-562 leukemia -42.2%
inactive: NCI-H23 lung 73.5% | NCI-H226 lung 68% | NCI-H322M lung 85.2% | HOP-62 NSCLC 64.7% | NCI-H460 lung 18.3% | HOP-92 NSCLC 71.5% | NCI-H522 lung 63.7% | A549/ATCC NSCLC 54.2% | 786-0 renal 67% | COLO 205 colon 45% | DU-145 prostate 65.2% | MALME-3M melanoma 63.8% | MDA-MB-231 breast 68.8% | RXF 393 renal 70% | SF-268 CNS 50% | SF-295 CNS 53.1% | SF-539 CNS 41.8% | UACC-257 melanoma 64.3% | M14 melanoma 59.8%

COc1cc(C2=NN(C(C)=O)C(c3ccc(N(C)C)cc3)C2)cc(OC)c1OC (stereo not given)
inactive: NCI-H23 lung 88.8% | NCI-H226 lung 97.8% | NCI-H322M lung 82.7% | HOP-62 NSCLC 83.9% | NCI-H460 lung 107% | HOP-92 NSCLC 79.7% | NCI-H522 lung 72.4% | A549/ATCC NSCLC 90.6% | 786-0 renal 79.7% | COLO 205 colon 108% | DU-145 prostate 103% | K-562 leukemia 81.7% | MALME-3M melanoma 87.3% | MDA-MB-231 breast 74.1% | RXF 393 renal 103% | SF-268 CNS 105% | SF-295 CNS 95.1% | SF-539 CNS 91.5% | UACC-257 melanoma 76.7% | M14 melanoma 95%

Source: PubChem BioAssay (NCI)
